Results on four molecules are retold here after PubChem BioAssay.

A short description of test [1]: E. coli DRC41 culture turbidity changes, primary screen, E. coli filamentation inducer project, strain DRC41, OD650, 48 h (AID 1152).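 Also: E. coli MC1000 strain DRC41 lacking acrAB efflux pump and sulA.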 The following applies: E. coli DRC41 (acrAB sulA), higher = more signal, called active from +8 up or from −8 down.
The nature of test [2]: small-molecule binders of probe aLefty1, primary screen, biochemical, small-molecule microarray, 635/667 nm fluorescence (AID 1153).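 Also: score merges spot fluorescence with signal-to-noise ratio from the scanned slide images.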 Particulars: higher = more signal.
Test [3] can be described thus: PSAC antagonists in infected red cells, primary screen, cell-based, P. falciparum Indochina, OD700, 1 h (AID 1154). Particulars: P. falciparum Indochina infected RBC osmotic lysis, higher = more signal, called active from +8 up or from −8 down.
Test [4] is described as follows: PSAC antagonists in infected red cells, primary screen, cell-based, P. falciparum Indochina, OD700, 2 h (AID 1155).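 Also: lysis reports solute entry through the parasite surface anion channel PSAC; channel blockers reduce lysis of infected cells.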 The following applies: P. falciparum Indochina infected erythrocytes, osmotic lysis OD700; higher = more signal, called active from +8 up or from −8 down.
Test [5] is described as follows: osmotic lysis modulators in infected erythrocytes, primary screen, PSAC antagonist project, cell-based, P. falciparum Indochina, OD700, 3 h (AID 1156). Particulars: higher = more signal, called active from +8 up or from −8 down.
Test [6] can be described thus: PSAC antagonists in infected red cells, primary screen, cell-based, P. falciparum Indochina, OD700, 18 h (AID 1157). The following applies: P. falciparum Indochina infected erythrocytes, osmotic lysis OD700, 18 h; higher = more signal, called active from +8 up or from −8 down.
The nature of test [7]: modulators of S6 phosphorylation in cells, primary screen, cell-based, A549, cytoblot, luminescence, serum-stimulated (AID 1158).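 Also: serum-stimulated A549 lung adenocarcinoma cells; signal is phosphorylated S6 detected by cytoblot immunostaining with HRP secondary.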 Particulars: A549 phospho-S6 cytoblot, 5 h, higher = more signal.
Test [8] concerns the target NADPH oxidase 2 (Homo sapiens) (UniProt P04839). The test can be described thus: NOX2-dependent H2O2 signal modulators, primary screen, NOX inhibitor project, cell-based, HEK293-NOX2, PMA-stimulated, Amplex Red fluorescence (AID 1159). Also: test concentration not given here. The following applies: 45 min, higher = more signal, called active from +8 up or from −8 down.
For test [9], the target named is NADPH oxidase 4 (Homo sapiens) (UniProt Q9NPH5). The test is described as follows: NOX4-dependent H2O2 signal modulators, primary screen, NOX inhibitor project, cell-based, HEK293-NOX4, tetracycline-induced, Amplex Red fluorescence (AID 1160). Particulars: 45 min, higher = more signal, called active from +8 up or from −8 down.
In test [10] the target is NADPH oxidase 5 (Homo sapiens) (UniProt Q96PH1). The test can be described thus: NOX5-dependent H2O2 signal modulators, primary screen, NOX inhibitor project, cell-based, HEK293-NOX5, Amplex Red fluorescence (AID 1161). The following applies: HEK293-NOX5, ionomycin, 45 min, higher = more signal.
A short description of test [11]: A549 cell viability effects, profiling panel, calcein-AM fluorescence, 48 h, basal (AID 1162). Also: test concentration not given here. Particulars: higher = more signal.
Test [12] in a line: adipocyte viability effects, profiling panel, cell-based, 3T3-L1 adipocytes, calcein-AM fluorescence, 48 h, basal (AID 1163). Also: test concentration not given here. Particulars: 3T3-L1 adipocytes viability, higher = more signal.
Test [13] is described as follows: HepG2 cell viability effects, profiling panel, calcein-AM fluorescence, 48 h, basal (AID 1164). Also: test concentration not given here. The following applies: higher = more signal.
The nature of test [14]: MM1S cell viability effects, profiling panel, calcein-AM fluorescence, 48 h, basal (AID 1165).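 Also: viability of MM1S multiple myeloma cells under basal unstimulated conditions; test concentration not given here.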 The following applies: higher = more signal.
A short description of test [15]: basal RPMI8226 viability, no added stimulus, profiling panel, cell-based, calcein-AM fluorescence, 48 h, PK04 Diversity Set (AID 1166).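 Also: cells grown under basal conditions without added stimulus; test concentration not given here.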 Particulars: RPMI8226 myeloma viability, higher = more signal.
A short description of test [16]: basal HepG2 mitochondrial membrane potential changes, profiling panel, cell-based, JC-1 fluorescence, 24 h, 100 nL compound (AID 1167). Also: test concentration not given here. The following applies: higher = more signal.
Test [17] in a line: basal 3T3-L1 adipocyte mitochondrial potential changes, profiling panel, cell-based, JC-1 fluorescence, 3T3-L1 adipocytes, 24 h, 100 nL compound (AID 1168). Also: test concentration not given here. Particulars: JC-1 mitochondrial fluorescence, higher = more signal, called active from +8 up or from −8 down.
Test [18] is described as follows: basal RPMI8226 mitochondrial membrane potential changes, profiling panel, cell-based, JC-1 fluorescence, 24 h, 100 nL compound (AID 1169). Also: test concentration not given here. The following applies: RPMI8226 myeloma, JC-1 mitochondrial potential fluorescence, higher = more signal.
The nature of test [19]: basal MM1S mitochondrial membrane potential changes, profiling panel, cell-based, JC-1 fluorescence, 24 h, 100 nL compound (AID 1170). Also: test concentration not given here. The following applies: higher = more signal.
A short description of test [20]: A549 lung cancer cell viability effects, profiling panel, resazurin fluorescence, 24 h, PK04 Diversity Set (AID 1171). Also: test concentration not given here. The following applies: higher = more signal, called active from +8 up or from −8 down.

Calls of active or inactive are those of the source.

Sequence of NADPH oxidase 5 (Homo sapiens) (Q96PH1 whole entry, looked up): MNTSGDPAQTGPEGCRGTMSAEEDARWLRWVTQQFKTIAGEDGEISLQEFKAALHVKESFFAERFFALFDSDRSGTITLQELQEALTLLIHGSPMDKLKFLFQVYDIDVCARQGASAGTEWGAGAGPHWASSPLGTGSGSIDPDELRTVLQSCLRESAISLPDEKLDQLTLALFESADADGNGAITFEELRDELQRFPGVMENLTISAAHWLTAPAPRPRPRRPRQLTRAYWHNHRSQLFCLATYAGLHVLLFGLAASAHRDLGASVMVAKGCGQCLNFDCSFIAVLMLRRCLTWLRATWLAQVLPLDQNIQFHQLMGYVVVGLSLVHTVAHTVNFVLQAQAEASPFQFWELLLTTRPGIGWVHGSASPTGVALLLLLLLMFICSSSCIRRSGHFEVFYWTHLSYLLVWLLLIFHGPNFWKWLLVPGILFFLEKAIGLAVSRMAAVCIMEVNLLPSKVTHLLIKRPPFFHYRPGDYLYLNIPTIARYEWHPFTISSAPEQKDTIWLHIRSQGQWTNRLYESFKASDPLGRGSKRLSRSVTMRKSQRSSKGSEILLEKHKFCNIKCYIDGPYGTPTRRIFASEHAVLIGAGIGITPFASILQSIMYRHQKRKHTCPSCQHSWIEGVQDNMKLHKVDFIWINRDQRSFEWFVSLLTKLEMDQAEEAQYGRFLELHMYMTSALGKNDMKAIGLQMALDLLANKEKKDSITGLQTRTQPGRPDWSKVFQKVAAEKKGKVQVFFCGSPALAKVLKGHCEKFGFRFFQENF
Sequence of NADPH oxidase 4 (Homo sapiens) (Q9NPH5 whole entry, looked up): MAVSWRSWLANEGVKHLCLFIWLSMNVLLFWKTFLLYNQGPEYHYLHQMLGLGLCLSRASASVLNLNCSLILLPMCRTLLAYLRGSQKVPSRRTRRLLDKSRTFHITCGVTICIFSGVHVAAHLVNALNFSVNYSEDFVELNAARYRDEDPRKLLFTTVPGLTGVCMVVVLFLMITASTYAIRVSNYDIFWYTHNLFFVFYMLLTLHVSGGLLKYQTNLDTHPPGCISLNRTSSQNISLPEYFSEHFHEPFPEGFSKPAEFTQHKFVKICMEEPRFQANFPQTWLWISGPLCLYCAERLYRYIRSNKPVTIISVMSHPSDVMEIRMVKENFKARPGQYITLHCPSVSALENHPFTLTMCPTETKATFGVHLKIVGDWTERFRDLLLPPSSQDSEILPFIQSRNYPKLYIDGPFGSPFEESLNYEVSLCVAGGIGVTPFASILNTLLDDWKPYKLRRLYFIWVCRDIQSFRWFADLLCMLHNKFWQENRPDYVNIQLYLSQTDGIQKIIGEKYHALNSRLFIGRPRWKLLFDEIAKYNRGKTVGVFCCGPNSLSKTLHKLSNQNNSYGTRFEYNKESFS
Sequence of NADPH oxidase 2 (Homo sapiens) (P04839 whole entry, looked up): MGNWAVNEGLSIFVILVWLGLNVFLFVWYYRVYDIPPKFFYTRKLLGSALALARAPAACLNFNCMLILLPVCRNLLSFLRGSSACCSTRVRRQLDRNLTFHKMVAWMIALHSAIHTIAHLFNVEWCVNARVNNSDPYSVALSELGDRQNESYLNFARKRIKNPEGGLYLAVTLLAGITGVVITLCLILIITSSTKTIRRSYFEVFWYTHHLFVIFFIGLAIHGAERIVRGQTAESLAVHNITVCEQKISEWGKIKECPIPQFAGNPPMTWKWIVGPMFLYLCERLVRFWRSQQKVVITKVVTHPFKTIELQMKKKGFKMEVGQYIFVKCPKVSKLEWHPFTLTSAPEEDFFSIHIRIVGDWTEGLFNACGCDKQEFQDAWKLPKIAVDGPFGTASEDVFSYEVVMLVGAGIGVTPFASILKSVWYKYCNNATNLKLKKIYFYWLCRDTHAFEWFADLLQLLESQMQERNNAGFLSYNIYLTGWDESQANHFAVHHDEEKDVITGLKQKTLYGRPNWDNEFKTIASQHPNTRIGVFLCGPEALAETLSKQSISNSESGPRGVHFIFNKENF

As to `CCCCN1CC=CC23O[C@@H]4/C=C\CCCOC(=O)C4[C@H]2C(=O)N(C(CO)C(C)C)[C@@H]3C1=O` (stereo not given in full), the z-score in test [1] is -0.539 (inactive); in test [3] it was 1.47 (inactive); in test [4] it was 0.701 (inactive); in [5], 0.434 (inactive); in test [6], 0.505 (inactive); in test [7] it was -0.515. The z-score was 1.71 (inactive) in [8]; 0.808 (inactive) in [9]; 1.69 in test [10]; 0.374 in test [11]; 0.265 in [12]; -0.0249 in test [13]. The z-score in [14] is 0.201; in test [15], 0.463; in [16], -0.945; in test [17], -0.525 (inactive); in test [18], -0.4; in test [19], -0.608. The z-score in [20] is -0.61 (inactive). In addition, the composite z-score in test [2] was -0.178.

For `CCOC(=O)C[C@H]1[C@H](OC(=O)Cc2ccc3c(c2)OCO3)[C@@H](NC(=O)Cc2ccc(OC)cc2)c2cc(OCCCO)ccc2N1C(=O)Cc1ccc(OC)cc1`, the z-score in [1] is 1.91 (inactive); in test [3] it was 10.7 (active); in [4], 0.647 (inactive); in [5], -1.02 (inactive); in test [6], -0.395 (inactive); in test [7], 1.68. Further, the z-score in [8] is -0.988 (inactive); in [9] it was 0.754 (inactive); in [10], 0.404; in test [11] it was 2.07; in test [12], 1.17; in test [13] it was 1.57. Moreover, the z-score in [14] is 0.405; in test [15] it was -0.658; in test [16] it was 1.34; in test [17], 0.376 (inactive); in [18] it was 0.229; in test [19], -0.88. The z-score in [20] was -0.379 (inactive). In test [2], the composite z-score is -0.15.

In the case of `COCCOC(=O)N1C(=O)[C@@]2(c3cc(C#CCC(C(=O)OC)C(=O)OC)ccc31)[C@H](C(=O)Nc1nc3ccccc3s1)[C@H]1C(=O)O[C@H](c3ccccc3)[C@H](c3ccccc3)N1[C@@H]2c1ccc(O)cc1`, the z-score in [1] is 0.0976 (inactive); in [3] it was 1.3 (inactive); in [4], 0.575 (inactive); in test [5], -0.0813 (inactive); in test [6], 0.751 (inactive); in test [7], -0.0525. Besides, the z-score in test [8] is 1.59 (inactive); in test [9], -1.11 (inactive); in test [10], 0.755; in test [11], -0.857; in [12], 0.401; in test [13], -0.277. Moreover, the z-score in [14] is 0.0422; in [15], -0.23; in [16], -2.45; in test [17], -2.24 (inactive); in [18], 0.467; in test [19], 0.258. Also, the z-score in test [20] is 0.677 (inactive). This molecule came in with a composite z-score in test [2] of 0.786.

As for `COC(=O)[C@@]1(Cc2ccc(F)cc2)[C@H]2c3cc(C(=O)N4CCCC4)n(Cc4ccccn4)c3C[C@H]2CN1C(=O)c1ccccc1`, the z-score in [1] was -1.9 (inactive); in test [3] it was 2.2 (inactive); in test [4], 0.404 (inactive); in test [5] it was 0.893 (inactive); in [6], 0.987 (inactive); in test [7] it was 0.0347. In addition, the z-score was 0.553 (inactive) in test [8]; -1.33 (inactive) in test [9]; -2.47 in [10]; -0.94 in test [11]; -0.0559 in test [12]; -0.347 in test [13]. Moreover, the z-score is -0.333 in test [14]; -2 in [15]; 1.51 in test [16]; -0.474 (inactive) in test [17]; -0.116 in test [18]; -1.65 in test [19]. Besides, the z-score in [20] is -1.75 (inactive). Besides, the composite z-score in [2] was determined as 0.0479.
